Bioassay records from PubChem.
The full list was thinned out, with hits kept by preference.
Dicer processing = inhibitors of Dicer pre-microRNA processing, primary screen, biochemical, cat-ELCCA, chemiluminescence; Endoribonuclease Dicer (Homo sapiens), Q9UPY3; cat-ELCCA pre-miR-21 Dicer processing; hits give high values; z-score at 25 µM; hit rate 6% among 47,000; in the data active = z-score above about 3, passing the limit was not always enough;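 note: higher signal means more uncleaved substrate so more Dicer inhibition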
Of the large screens only hits and unclear results are named; the others gave an inactive call.

O=C(O)CCCN1C(=O)c2cccc3cccc(c23)C1=O	none
Cc1nc(-c2cccs2)sc1NC(=O)O/N=C(\N)c1ccc(Cl)cc1	none
O=[N+]([O-])c1cccnc1Oc1ccc(OCc2ccccc2)cc1	none
CCc1nc2nc(CSc3ccc(C)cc3)cc(=O)n2[nH]1	none
COc1cc(C2C(C(=O)OC(C)C)=C(C)NC3=C2C(=O)CCC3)ccc1O (centres undefined)	none
CCOC(=O)c1sc(=S)n(-c2ccc(OC)cc2)c1N	none
COCCOC(=O)C1=C(C)NC2=C(C(=O)CC(c3ccccc3)C2)C1c1cc2c(cc1Cl)OCO2 (centres undefined)	none
c1ccc(-c2nc3ccccc3s2)cc1	none
CCOC(=O)COc1ccc2c(=O)c(Oc3ccc(CC)cc3)c(C(F)(F)F)oc2c1	none
CC(C)(C)C1=CC=Nn2cnnc2S1	none
CCCc1cc(=O)[nH]c(SCc2ccc(Cl)cc2)n1	none
COC(=O)c1ccc(C(=O)OC)c(NC(=O)C2CC3CCC2C3)c1 (centres undefined)	Dicer processing 4.3
CCCS(=O)(=O)N1CCN(Cc2ccco2)CC1	none
COc1ccc(Nc2ncnc3ccccc23)cc1	none
CCCCOC(=O)C1=C(C)NC2=C(C(=O)CCC2)C1c1cc(Br)c(O)c(OCC)c1 (centres undefined)	Dicer processing 3.2
O=C1C2ON(c3ccccc3)C(c3cccnc3)C2C(=O)N1c1ccc(Br)cc1 (centres undefined)	none
CN(NC(=O)c1ccccc1C(=O)O)c1cc(C(F)(F)F)ccn1	none
O=C(Nc1cccnc1)c1cc2n(n1)C(C(F)(F)F)CC(c1ccco1)N2 (centres undefined)	none
Cc1ccc(N2C(=O)c3ccccc3C2C(=O)c2ccc(C)cc2O)cc1 (centres undefined)	Dicer processing 12
N#Cc1cccnc1NNC(=O)COCC(=O)O	none
COC(=O)c1c(C)nn(C)c1-c1snnc1C	none
CCOCCOC(=O)C1=C(C)NC2=C(C(=O)CCC2)C1c1ccc(C)cc1 (centres undefined)	none
Cc1ccc(C)n1-c1cc(-c2ccccc2)[nH]n1	none
Cc1ccc(CNCCN2CCOCC2)s1	none
Nc1ccc(O)c(C(=O)O)c1	none
Cc1ccc(NC(=O)C2Sc3nnc(C)n3NC2c2ccc(F)cc2)c(C)c1 (centres undefined)	none
COc1ccc(C(N)=O)c(Cl)c1OC	none
CCOC(=O)c1cc2c(N)c(C(=O)OCC)sc2nc1C	none
O=C(CCc1ccccc1)NNc1cc(Cl)ccc1Cl	none
FC(F)(F)c1ccc(NCn2nnc3ccccc32)cc1	none
O=C(O)c1nn2c(c1Br)NC(c1ccccc1)CC2C(F)(F)F (centres undefined)	none
N#C/C(=C\c1ccc(C(F)(F)F)cc1)c1cn(C(=O)C2CCC2)c2ccccc12	none
CC(=O)N1N=C(c2ccc(Br)cc2)OC1c1ccc(F)cc1 (centres undefined)	Dicer processing 3.2
COc1ccc(-c2cnc3c(-c4ccccc4)c(C)nn3c2N)cc1OC	none
O=C(OC(Cc1ccccc1)C(F)(F)F)c1ccc(Cl)cc1Cl (centres undefined)	none
CSc1sc(-c2ccnc(SCc3c(Cl)cccc3Cl)n2)c2c1C(=O)CCC2	Dicer processing 3.5
O=S(=O)(c1ccc(-c2noc(-c3ccccc3)n2)cc1)N1CCOCC1	Dicer processing 3.3
Cc1nn(-c2ccccc2)c2nc(-c3ccco3)cc(C(F)(F)F)c12	none
Cc1ccccc1-n1c(N)cc(=O)n(Cc2cccs2)c1=O	none
COC(=O)/C(C#N)=C/c1ccc(SC)s1	none
CCOC(=O)c1c(NC(=O)CN(CC)CC)sc2c1CCCC2	none
CCOC(=O)/C(C#N)=C/c1csc([N+](=O)[O-])c1	Dicer processing 3.1
CCc1ccc(C2C(C(=O)OCC3CCCO3)=C(C)NC3=C2C(=O)CC(C)(C)C3)cc1 (centres undefined)	Dicer processing 7
COc1cc(SC)ccc1C(=O)Nc1nc2ccc(S(C)(=O)=O)cc2s1	none
Cc1cccn2cc(-c3ccc(NS(=O)(=O)c4ccc(Cl)cc4)cc3)nc12	Dicer processing 6
CC(C)(CO)NC(=S)Nc1ccc(F)cc1	none
COc1ccc(NC(=O)C2=NNC(=O)CC2)cc1	none
CC1CN(CCO)Cc2ccc(Cl)cc21 (centres undefined)	Dicer processing 3.2
COc1cccc(-c2cc(C(F)(F)F)n3nc(N)nc3n2)c1	none
O=C(c1ccccc1)c1cccc(NC(=O)c2cccnc2Oc2ccccc2)c1	none
COC(=O)c1cccc(NC(=O)c2ccc(C(C)(C)C)cc2)c1	none
Brc1ccc(-c2noc(CSc3nc4ccccc4[nH]3)n2)cc1	none
COC(=O)Cc1ccc(N2C(=O)c3cccnc3C2=O)cc1	none
Cc1nnc(N2C(=O)C(O)=C(C(=O)c3cccs3)C2c2ccc(C(C)C)cc2)s1 (centres undefined)	none
COc1ccc(C2CC(=O)C3=C(C2)Nc2ccccc2NC3c2cccc(O)c2)cc1 (centres undefined)	none
CCOC(=O)C1=C(C)Nc2nnnn2C1c1ccccc1 (centres undefined)	Dicer processing 3.06
CCCCC(=O)Nc1nc2ccc(S(C)(=O)=O)cc2s1	none
COCCOC(=O)c1c(C)oc2ccc(OC(C)C(=O)OC)cc12 (centres undefined)	none
CCOc1cccc(=O)c2c(C)n(-c3ccc(C)cc3)c(C)c12	none
COc1cc(C2N(C(C)=O)N=C(NC(C)=O)N2C(C)=O)cc(OC)c1OC (centres undefined)	none
COc1cccc(CC2CC(c3ccccc3)=NO2)c1OCc1c(Cl)cccc1Cl (centres undefined)	none
CC1c2ccsc2CCN1S(=O)(=O)c1ccccc1 (centres undefined)	Dicer processing 3
COc1ccccc1-c1nnc(SCc2ccccc2Cl)o1	none
CC(=O)Nc1c(C)cc(Cl)cc1Cl	none
O=C(O)c1cc2ccccc2c(-c2c(O)c(C(=O)O)cc3ccccc23)c1O	Dicer processing 4.1
COC(=O)c1cnn(-c2c(Cl)cc(Cl)cc2Cl)c1C(OC)OC	none
O=C1c2ccccc2NC(c2ccc(Br)cc2)N1c1ccc(F)cc1 (centres undefined)	none
CCOC(=O)N1CCc2c(sc3c2C(=O)NC(/C(C)=C/c2ccccc2)N3)C1 (centres undefined)	none
O=c1[nH]c2c(cnn2-c2ccccc2)c(=O)n1-c1ccc(Cl)c(Cl)c1	none
O=C(Nc1ccc(N2CCOCC2)cc1)c1ccc(Oc2cc(Cl)cc(Cl)c2)o1	none
Cc1ccc(S(=O)(=O)N2CCCOC2)cc1	Dicer processing 3.8
Cn1c(SCc2nc(-c3ccccc3)no2)nnc1-c1ccco1	none
CC(C)S(=O)(=O)C/C(N)=N/OC(=O)Nc1ccccc1	none
NC(=O)Cn1c(CSc2nc3ccccc3n2Cc2ccccc2)nc2ccccc21	Dicer processing 4.2
Ic1ccc(Sc2c(-c3ccccc3)nc3ccccn23)cc1	none
O=C(O)COCC(=O)Nc1nnc(C2CC2)s1	none
O=C(c1cc(O)c(O)c([N+](=O)[O-])c1)c1ccccc1F	none
CC(C)(C)OC(=O)N[C@@H](Cc1ccccc1)c1n[nH]c(=S)n1CC1CCCO1 (some centres undefined)	none
O=C1CC(c2ccccc2)CC2=C1C(c1coc3ccccc3c1=O)Nc1ccccc1N2 (centres undefined)	none
O=C(c1c(F)cccc1F)N1CCN(c2cccc3[nH]ccc23)CC1	none
COC(=O)c1cccc(C(=O)Oc2ccc(OC)cc2)n1	none
CCC12CN3CC(CC)(CN(C1)C3c1ccc(F)cc1)C2=O (centres undefined)	none
CC1=C(C(=O)OC2CCCCC2)C(c2ccccc2C)C2=C(CCCC2=O)N1 (centres undefined)	none
COc1ccc2nc(C)cc(Nc3ccccc3OC)c2c1	Dicer processing 3.3
